The panel holds about 83,000 compounds, 20% with a hit somewhere; the sample as a whole holds those more often.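 Percent growth is the endpoint: 0 to 100 indicates growth inhibition (40 means 60% inhibition), 0 means no net growth, and negative values indicate cell death.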 Activity calls are given as the source filed them. Rule for the calls: active = growth percent below 10; inactive = the rest.
Each molecule was assayed on SK-OV-3 ovarian (assay: NCI-60 one-dose screen, 48 h (100 = growth as untreated, 0 = no growth, -100 = all killed)). Conditions: 10 µM unless noted.
For `NC(=O)C(=Cc1ccc(Cl)cc1)C(N)=O`, the growth was 117% (inactive). With `CCN1C(=O)N(CC)C2SC(N/N=C/C=C/c3ccccc3OC)=NC21` (stereo not given) the growth was 52.8% (inactive). In the case of `CC(=O)C1=NN(c2ccc(Cl)cc2)C(=O)CN1C`, the growth is reported as 113% (inactive). In the case of `CCOC(=O)c1c(NCC(=O)Nc2ccc(Br)cc2)sc2c1CCCC2`, the growth is reported as 66.9% (inactive). For `CN1CCN(c2ccc3c(c2)nc(NNC(=O)c2ccncn2)c2cccn23)CC1`, the growth was 25% (inactive). For `CCOc1c(C#N)c(Nc2ccc(S(N)(=O)=O)cc2)c(C#N)c2nnc(C)n12`, the growth was 102% (inactive). For `O=c1[nH]c(CNc2ccc(NCc3c(-c4ccccc4)no[n+]3[O-])cc2)nc2c1cnn2-c1ccccc1`, the growth was 102% (inactive). In the case of `C#CCOc1ccc(C(Nc2ccc(Cl)cc2)c2nnnn2C2CCCCC2)cc1` (stereo not given), the growth is reported as 98.2% (inactive). `COc1cc(/C=N/Nc2ccnc3cc(Cl)ccc23)cc(OC)c1O` was tested, and the growth was 109% (inactive). With `COc1cc(C(=O)C[n+]2ccc3ccccc3c2)cc(OC)c1OC` the growth was 97.1% (inactive). For `Cc1ccc(NC(=O)c2ccc(CN3CCN(C)CC3)c(I)c2)cc1Oc1ccc(-c2[nH]nc3ncnc(N)c23)cc1`, the growth was 109% (inactive). For `COc1ccc(Cn2cc3c(c2-c2ccccc2)CCCc2cnoc2-3)cc1`, the growth was 83.7% (inactive). `N#Cc1c(NC(=O)c2ccc(F)c(Cl)c2)sc2c1CCC(=O)C2` was tested, and the growth was 25.8% (inactive). `c1ccc(-c2c(-c3ccccc3)[n+](Cc3ccc4ccccc4c3)c(-c3ccccc3)n2Cc2ccc3ccccc3c2)cc1` was tested, and the growth was -92.9% (active). `CCOC(=O)C1=C(C)N=C2Sc3ccccc3N2C1c1ccccc1` (stereo not given) was tested, and the growth was 125% (inactive). `CCn1c2ccc(/C=N/NS(=O)(=O)CCN(C)C)cc2c2cc(/C=N/NS(=O)(=O)CCN(C)C)ccc21` was tested, and the growth was 104% (inactive). `Cn1cc2c(c1)-c1c(sc3nc(-c4ccc(NC(=O)Nc5cc(C(C)(C)C)on5)cc4)cn13)CC2` was tested, and the growth was 49.3% (inactive). For `CCOC(=O)c1c(NC(=O)c2ccc(C(C)(C)C)cc2)sc2cc(OCCN3CCCCC3)ccc12`, the growth was 106% (inactive). For `COc1ccccc1/C=C/C=N/NC1=NC2C(S1)N(C)C(=O)N2c1ccccc1` (stereo not given), the growth was 62.4% (inactive). In the case of `CC1(C)CC[C@]2(C(=O)O)CC[C@]3(C)C(=CCC4[C@@]5(C)C[C@@H](O)[C@@H]6OC(c7cccc([N+](=O)[O-])c7)OC[C@@]6(C)C5CC[C@]43C)C2C1` (stereo not given in full), the growth is reported as 105% (inactive). With `CN(C)c1ncc(/C=C2\SC(=S)N(Cc3ccccc3Cl)C2=O)s1` the growth was 107% (inactive). With `O=C(/C=C1\C=CN(CCCCO)c2ccccc21)n1ccc2ccccc21` the growth was 97.6% (inactive). For `C#C[C@]1(O)CC[C@H]2[C@@H]3CC=C4c5sc(Nc6nc(C)cc(OC)n6)nc5CC[C@]4(C)[C@H]3CC[C@@]21C`, the growth was 47.5% (inactive). For `Oc1ccccc1/C=N/Nc1nc(N/N=C/c2ccccc2O)nc(N2CCOCC2)n1`, the growth was 11.9% (inactive). For `IP(CCCSc1n(Cc2ccc3ccccc3c2)c(-c2ccccc2)c(-c2ccccc2)[n+]1Cc1ccc2ccccc2c1)(c1ccccc1)(c1ccccc1)c1ccccc1`, the growth was 29.4% (inactive). For `Cn1cc(-c2nnc(N)nc2-c2cn(C)c3ccc(F)cc23)c2cc(F)ccc21`, the growth was 112% (inactive). For `N/C(=N\OC(=O)CSc1nc2ccccc2s1)c1ccc(Cl)cc1`, the growth was 101% (inactive).

These molecules were tested on IGROV1 ovarian in the same assay as above. Conditions: 10 µM unless noted.
`NS(=O)(=O)c1ccc(Nc2nc(N/N=C/c3ccc(F)cc3)nc(Nc3ccccc3)n2)cc1` was tested, and the growth was 43.5% (inactive). For `COc1ccc(-c2cc(-c3ccc(Cl)cc3)nc3nc(N)nn23)cc1`, the growth was 98.2% (inactive). With `COc1ccc(Cn2cc3c(c2-c2cc(OC)c(OC)c(OC)c2)CCCc2cnoc2-3)cc1` the growth was 22.1% (inactive). For `CN(c1ccc(F)cc1)S(=O)(=O)c1ccc(-c2cnc(C3CC3)o2)cc1`, the growth was 27.5% (inactive). `COC[C@]12CC[C@@H](C)[C@H](C)[C@H]1C1=CC[C@@H]3[C@@]4(C)CCCNC(C)(C)[C@@H]4CC[C@@]3(C)[C@]1(C)CC2` was tested, and the growth was 30.2% (inactive). For `C=C(C)[C@@H]1CC[C@]2(C(=O)ON)CC[C@]3(C)[C@H](CC[C@@H]4[C@@]5(C)C/C(=C/c6ccc(Br)cc6)C(=O)C(C)(C)[C@@H]5CC[C@]43C)[C@@H]12`, the growth was 90.4% (inactive). In the case of `CN(c1ccc(Br)cc1)S(=O)(=O)c1ccc(-c2cnc(C3CC3)o2)cc1`, the growth is reported as 29.9% (inactive). In the case of `CCCCCCNC(=O)Oc1ccc(/C(=C(\C)c2ccc(Cl)cc2)c2ccc(OCCN(C)C)cc2)cc1`, the growth is reported as 44.7% (inactive). In the case of `C=C(C)[C@@H]1CC[C@]2(COS(C)(=O)=O)CC[C@]3(C)[C@H](CC[C@@H]4[C@@]5(C)CCCNC(C)(C)[C@@H]5CC[C@]43C)[C@@H]12`, the growth is reported as 78.2% (inactive). In the case of `O=C(NNc1nc2cc(F)ccc2n2cncc12)c1cnccn1`, the growth is reported as 27.6% (inactive). In the case of `CN1CCN(c2ccc3c(C(N)=O)c(NC(=O)c4ccc(C(C)(C)C)cc4)sc3c2)CC1`, the growth is reported as 90.3% (inactive). In the case of `NC(=O)C(=Cc1ccc(Cl)cc1)C(N)=O`, the growth is reported as 59.1% (inactive). `CCN1C(=O)N(CC)C2SC(N/N=C/C=C/c3ccccc3OC)=NC21` (stereo not given) was tested, and the growth was 21.4% (inactive). With `CC(=O)C1=NN(c2ccc(Cl)cc2)C(=O)CN1C` the growth was 103% (inactive). `CCOC(=O)c1c(NCC(=O)Nc2ccc(Br)cc2)sc2c1CCCC2` was tested, and the growth was 22% (inactive). With `CN1CCN(c2ccc3c(c2)nc(NNC(=O)c2ccncn2)c2cccn23)CC1` the growth was 22.4% (inactive). With `CCOc1c(C#N)c(Nc2ccc(S(N)(=O)=O)cc2)c(C#N)c2nnc(C)n12` the growth was 101% (inactive). For `O=c1[nH]c(CNc2ccc(NCc3c(-c4ccccc4)no[n+]3[O-])cc2)nc2c1cnn2-c1ccccc1`, the growth was 73.5% (inactive). With `C#CCOc1ccc(C(Nc2ccc(Cl)cc2)c2nnnn2C2CCCCC2)cc1` (stereo not given) the growth was 84.3% (inactive). `COc1cc(/C=N/Nc2ccnc3cc(Cl)ccc23)cc(OC)c1O` was tested, and the growth was -83.8% (active). `COc1cc(C(=O)C[n+]2ccc3ccccc3c2)cc(OC)c1OC` was tested, and the growth was 95.8% (inactive). With `Cc1ccc(NC(=O)c2ccc(CN3CCN(C)CC3)c(I)c2)cc1Oc1ccc(-c2[nH]nc3ncnc(N)c23)cc1` the growth was 88% (inactive). In the case of `COc1ccc(Cn2cc3c(c2-c2ccccc2)CCCc2cnoc2-3)cc1`, the growth is reported as 51.5% (inactive). With `N#Cc1c(NC(=O)c2ccc(F)c(Cl)c2)sc2c1CCC(=O)C2` the growth was -25.7% (active). In the case of `c1ccc(-c2c(-c3ccccc3)[n+](Cc3ccc4ccccc4c3)c(-c3ccccc3)n2Cc2ccc3ccccc3c2)cc1`, the growth is reported as -76.5% (active). `CCOC(=O)C1=C(C)N=C2Sc3ccccc3N2C1c1ccccc1` (stereo not given) was tested, and the growth was 77.3% (inactive). In the case of `CCn1c2ccc(/C=N/NS(=O)(=O)CCN(C)C)cc2c2cc(/C=N/NS(=O)(=O)CCN(C)C)ccc21`, the growth is reported as 77.7% (inactive). For `Cn1cc2c(c1)-c1c(sc3nc(-c4ccc(NC(=O)Nc5cc(C(C)(C)C)on5)cc4)cn13)CC2`, the growth was 66.7% (inactive). In the case of `CCOC(=O)c1c(NC(=O)c2ccc(C(C)(C)C)cc2)sc2cc(OCCN3CCCCC3)ccc12`, the growth is reported as 74.9% (inactive). For `COc1ccccc1/C=C/C=N/NC1=NC2C(S1)N(C)C(=O)N2c1ccccc1` (stereo not given), the growth was 19.4% (inactive). With `CC1(C)CC[C@]2(C(=O)O)CC[C@]3(C)C(=CCC4[C@@]5(C)C[C@@H](O)[C@@H]6OC(c7cccc([N+](=O)[O-])c7)OC[C@@]6(C)C5CC[C@]43C)C2C1` (stereo not given in full) the growth was 74.4% (inactive). `CN(C)c1ncc(/C=C2\SC(=S)N(Cc3ccccc3Cl)C2=O)s1` was tested, and the growth was 70.8% (inactive). With `O=C(/C=C1\C=CN(CCCCO)c2ccccc21)n1ccc2ccccc21` the growth was 89.2% (inactive). `C#C[C@]1(O)CC[C@H]2[C@@H]3CC=C4c5sc(Nc6nc(C)cc(OC)n6)nc5CC[C@]4(C)[C@H]3CC[C@@]21C` was tested, and the growth was 66% (inactive). `Oc1ccccc1/C=N/Nc1nc(N/N=C/c2ccccc2O)nc(N2CCOCC2)n1` was tested, and the growth was 37% (inactive). `IP(CCCSc1n(Cc2ccc3ccccc3c2)c(-c2ccccc2)c(-c2ccccc2)[n+]1Cc1ccc2ccccc2c1)(c1ccccc1)(c1ccccc1)c1ccccc1` was tested, and the growth was 23.9% (inactive). With `Cn1cc(-c2nnc(N)nc2-c2cn(C)c3ccc(F)cc23)c2cc(F)ccc21` the growth was 101% (inactive). With `N/C(=N\OC(=O)CSc1nc2ccccc2s1)c1ccc(Cl)cc1` the growth was 89% (inactive).
